Assay results from PubChem BioAssay (NCI).
About 83,000 compounds went through this panel and 20% of them were active in at least one assay; those are over-represented in the sample as a whole.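 Assay: single dose, 48 h. Readout: percent growth (0 = no net growth; negative = cell death). Active: <10.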 Values without a mark were called inactive. Active and inactive are the calls of the source.

Key:
Assay in all cases: NCI-60 one-dose screen, 48 h (100 = growth as untreated, 0 = no growth, -100 = all killed)
Settings in all cases: 10 µM unless noted
[1] = test system: HCT-15 colon
[2] = test system: HT29 colon
[3] = test system: SNB-75 CNS
[4] = test system: SNB-19 CNS
[5] = test system: U251 CNS
[6] = test system: PC-3 prostate
[7] = test system: SK-MEL-5 melanoma
[8] = test system: UACC-62 melanoma
[9] = test system: LOX IMVI melanoma
[10] = test system: SK-MEL-28 melanoma
[11] = test system: SK-MEL-2 melanoma
[12] = test system: EKVX NSCLC
[13] = test system: SN12C renal
[14] = test system: UO-31 renal
[15] = test system: TK-10 renal
[16] = test system: ACHN renal
[17] = test system: CAKI-1 renal
[18] = test system: A498 renal
[19] = test system: MOLT-4 leukemia
[20] = test system: CCRF-CEM leukemia

Q: Which growth [1] does the source give for CC(=O)N[C@@H](CCC(N)=O)C(=O)O here?
A: The growth was 113%.

Q: What about the growth [2] of the same compound?
A: Its growth is 95.6%.

Q: What about the growth [3] of the same compound?
A: Its growth is 69.2%.

Q: What about the growth [4] of the same compound?
A: The growth was 126%.

Q: And the growth [5]?
A: The growth was 102%.

Q: What about the growth [6] of the same compound?
A: The growth was 74.5%.

Q: What about the growth [7] of the same compound?
A: The growth was 101%.

Q: What about the growth [8] of the same compound?
A: Its growth is 98.2%.

Q: And the growth [9]?
A: The growth was 91.4%.

Q: And the growth [10]?
A: Its growth is 101%.

Q: What about the growth [11] of the same compound?
A: The growth was 118%.

Q: And the growth [12]?
A: The growth was 107%.

Q: And the growth [13]?
A: Its growth is 85.7%.

Q: What about the growth [14] of the same compound?
A: The growth was 65.7%.

Q: What about the growth [15] of the same compound?
A: The growth was 107%.

Q: And the growth [16]?
A: The growth was 94.7%.

Q: And the growth [17]?
A: Its growth is 73.8%.

Q: What about the growth [18] of the same compound?
A: Its growth is 86.6%.

Q: And the growth [19]?
A: The growth was 95.3%.

Q: What does the source list for C=CCn1c(SCC(=O)Nc2ccc(C(=O)/C=C/c3ccc(Cl)cc3)cc2)nnc1-c1ccc(Cl)cc1?
A: growth [1]: 77.2%; growth [2]: 92.8%; growth [3]: 73.8%; growth [4]: 91.1%; growth [5]: 79.7%; growth [6]: 69.9%; growth [7]: 90.6%; growth [8]: 71.2%; growth [9]: 89.9%; growth [10]: 104%; growth [11]: 100%; growth [12]: 86.6%; growth [13]: 78.8%; growth [14]: 61.7%; growth [15]: 90.8%; growth [16]: 101%; growth [18]: 83.8%; growth [20]: 96.5%; growth [19]: 68.4%

Q: What does the source list for SCc1ccc(CS)cc1?
A: growth [1]: 105%; growth [2]: 120%; growth [3]: 109%; growth [4]: 115%; growth [5]: 101%; growth [6]: 98.1%; growth [7]: 95.7%; growth [8]: 105%; growth [9]: 96.2%; growth [10]: 112%; growth [11]: 108%; growth [12]: 104%; growth [13]: 100%; growth [14]: 85.6%; growth [15]: 115%; growth [16]: 102%; growth [20]: 98%

Q: How did the growth [1] turn out when COc1cc(/C=C/C(=O)c2ccc(NC(=O)CSc3nnc(-c4ccc(Cl)cc4)n3-c3ccccc3)cc2)cc(OC)c1OC was run?
A: Its growth is 49.8%.

Q: And the growth [2]?
A: The growth was 74.8%.

Q: And the growth [3]?
A: Its growth is 62.4%.

Q: And the growth [4]?
A: Its growth is 76.4%.

Q: What about the growth [5] of the same compound?
A: The growth was 69.7%.

Q: What about the growth [6] of the same compound?
A: The growth was 69.7%.

Q: What about the growth [7] of the same compound?
A: The growth was 55.8%.

Q: What about the growth [8] of the same compound?
A: The growth was 68.5%.

Q: And the growth [9]?
A: The growth was 73.9%.

Q: And the growth [10]?
A: The growth was 97.1%.

Q: What about the growth [11] of the same compound?
A: Its growth is 81.1%.

Q: What about the growth [12] of the same compound?
A: The growth was 75.1%.

Q: And the growth [13]?
A: The growth was 74.5%.

Q: And the growth [14]?
A: The growth was 75.6%.

Q: And the growth [15]?
A: The growth was 89.4%.

Q: What about the growth [16] of the same compound?
A: Its growth is 82.4%.

Q: And the growth [18]?
A: Its growth is 77.5%.

Q: What about the growth [20] of the same compound?
A: The growth was 57.8%.

Q: And the growth [19]?
A: The growth was 40.8%.

Q: How did the growth [1] turn out when CCCCn1c(-c2ccc(F)cc2)nc2cc(OC)c(OC)cc2c1=O was run?
A: The growth was 105%.

Q: What about the growth [2] of the same compound?
A: Its growth is 107%.

Q: And the growth [3]?
A: The growth was 98.8%.

Q: And the growth [4]?
A: The growth was 97.6%.

Q: What about the growth [5] of the same compound?
A: Its growth is 105%.

Q: And the growth [6]?
A: The growth was 102%.

Q: And the growth [7]?
A: The growth was 89.8%.

Q: And the growth [8]?
A: Its growth is 81.8%.

Q: And the growth [9]?
A: The growth was 98.3%.

Q: What about the growth [10] of the same compound?
A: The growth was 97.5%.

Q: What about the growth [11] of the same compound?
A: Its growth is 176%.

Q: And the growth [12]?
A: The growth was 105%.

Q: And the growth [13]?
A: Its growth is 91.3%.

Q: And the growth [14]?
A: Its growth is 82.2%.

Q: What about the growth [15] of the same compound?
A: Its growth is 75.1%.

Q: And the growth [16]?
A: The growth was 101%.

Q: And the growth [18]?
A: Its growth is 95.7%.

Q: What about the growth [20] of the same compound?
A: The growth was -46% (active).

Q: What about the growth [19] of the same compound?
A: The growth was 51.1%.

Q: For CCOC(=O)c1ccc(N(CCC(=O)O)C(C)=O)cc1, which growth [1] is on record?
A: The growth was 103%.

Q: What about the growth [2] of the same compound?
A: The growth was 97.4%.

Q: And the growth [3]?
A: Its growth is 94.7%.

Q: What about the growth [4] of the same compound?
A: The growth was 106%.

Q: And the growth [5]?
A: The growth was 102%.

Q: And the growth [6]?
A: The growth was 90%.

Q: What about the growth [7] of the same compound?
A: The growth was 102%.

Q: And the growth [8]?
A: Its growth is 99.4%.

Q: What about the growth [9] of the same compound?
A: The growth was 105%.

Q: And the growth [10]?
A: Its growth is 103%.

Q: What about the growth [11] of the same compound?
A: The growth was 105%.

Q: And the growth [12]?
A: Its growth is 130%.

Q: And the growth [13]?
A: The growth was 107%.

Q: And the growth [14]?
A: Its growth is 79%.

Q: What about the growth [15] of the same compound?
A: The growth was 105%.

Q: What about the growth [17] of the same compound?
A: Its growth is 101%.

Q: And the growth [18]?
A: The growth was 104%.

Q: What about the growth [20] of the same compound?
A: Its growth is 98.3%.

Q: And the growth [19]?
A: The growth was 104%.

Q: What does the source list for Cc1c(C)c(C)c([N+](=O)[O-])c([N+](=O)[O-])c1C?
A: growth [1]: 94%; growth [2]: 102%; growth [3]: 111%; growth [4]: 95.4%; growth [5]: 101%; growth [6]: 84%; growth [7]: 99.3%; growth [8]: 83.6%; growth [9]: 95.9%; growth [10]: 104%; growth [11]: 103%; growth [12]: 90.7%; growth [13]: 98.7%; growth [14]: 81.8%; growth [15]: 91.3%; growth [17]: 90.8%; growth [18]: 67.9%; growth [20]: 121%

Q: Which results are given for COc1ccc(-c2nnc(SCC(=O)Nc3ccc(C(=O)/C=C/c4ccc(Cl)cc4)cc3)n2-c2ccccc2)cc1?
A: growth [1]: 94.7%; growth [2]: 99.2%; growth [3]: 86.5%; growth [4]: 99.6%; growth [5]: 85.8%; growth [6]: 87.9%; growth [7]: 92.1%; growth [8]: 83.7%; growth [9]: 103%; growth [10]: 101%; growth [11]: 100%; growth [12]: 102%; growth [13]: 101%; growth [14]: 73.8%; growth [15]: 109%; growth [16]: 107%; growth [18]: 116%; growth [20]: 86.5%; growth [19]: 81.5%
